# High-throughput results as filed in PubChem BioAssay.
# Rows were chosen to be rich in hits. Some 11% of all compounds tested hit in one or more screens of this group.
# PNC assembly inh: blocks assembly of the perinucleolar compartment; activity change (PNC), negative = inhibition, % at 10 µM; AID 2417; PC3M PTB-GFP, PNC prevalence imaging, 16 h; hits give low values; 140,000 compounds, 3.1% hits;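 active = readout at or below -70, meaning at least 70% loss of cells showing the perinucleolar compartment, a nuclear body marking cancer cells; inconclusive = readout between -30 and a set limit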
#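 Compounds are pinned in duplicate onto adhered PC3M cells stably expressing GFP-tagged PTB and incubated 16 h at 37 C. Cells are then fixed, nuclei stained with Hoechst, and PNC-positive cells counted.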
# ALDH1A1 inh: blocks purified human ALDH1A1 activity. P00352. 220,000 compounds, 7.3% hits. Potency, µM (top dose mostly 75.3 µM), hits mostly inhibitors. Purified ALDH1A1, NADH fluorescence, propionaldehyde substrate
# Target sequence (P00352 whole entry, looked up): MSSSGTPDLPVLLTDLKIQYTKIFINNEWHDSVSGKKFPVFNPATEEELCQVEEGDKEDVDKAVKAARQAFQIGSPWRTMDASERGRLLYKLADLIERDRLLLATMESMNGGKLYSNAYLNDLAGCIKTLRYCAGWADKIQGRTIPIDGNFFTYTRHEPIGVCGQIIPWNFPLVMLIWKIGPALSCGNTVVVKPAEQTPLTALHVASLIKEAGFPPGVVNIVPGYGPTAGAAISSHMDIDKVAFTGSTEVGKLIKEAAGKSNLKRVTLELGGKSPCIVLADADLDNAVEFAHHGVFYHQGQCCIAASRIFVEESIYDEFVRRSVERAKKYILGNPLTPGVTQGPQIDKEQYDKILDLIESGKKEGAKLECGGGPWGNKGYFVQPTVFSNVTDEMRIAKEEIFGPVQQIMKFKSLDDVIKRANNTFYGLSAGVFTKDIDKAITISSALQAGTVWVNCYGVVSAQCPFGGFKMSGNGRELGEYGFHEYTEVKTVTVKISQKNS
# HPGD inh: blocks human HPGD enzyme activity. purified HPGD, NADH fluorescence kinetic, PGE2 substrate. Potency, µM, most hits filed as inhibitors. 150,000 compounds, 4.3% hits. AID 894
#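 20 nM HPGD preincubated 15 min at room temperature with compound in 50 mM Tris-HCl pH 8, 0.01% Tween 20. Started with 1 mM NAD+ and 30 uM prostaglandin E2; NADH fluorescence (360/450 nm) read 5 times over 30-s intervals, last minus first.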
# Hits are given with their value; - = inactive; ? = inconclusive; . = no result shown; [ ] = dose if it differs, or a comment. Unless noted, calls follow the shape of the dose curve; as a rule, active = well fitted inhibition curve with a large enough effect (not every such curve was filed as active); inconclusive = small, poorly fitted or top-dose-only effect, or another doubt; inactive = no such curve, though single readings can be large or run the other way.
SMILES,PNC assembly inh,ALDH1A1 inh,HPGD inh
CC(C)OC(=O)c1nn2c(C(F)(F)F)cc(-c3ccco3)nc2c1Cl,-,?,-
O=C(O)CCCN=C1NC2(CCCC2)Cc2ccccc21,-,-,-
Cc1nnc(SCc2nnc(-c3cccs3)o2)n1C,.,-,.
COc1ccccc1NC(=O)CN(Cc1ccco1)C(=O)c1cc2ccccc2o1,.,22µM,.
Cc1ccc(S(=O)(=O)Nc2ccnc3ccccc23)cc1,?,-,-
NS(=O)(=O)c1ccc(NC(=S)NC2CCCC2)cc1,-,?,14µM
O=[N+]([O-])c1ccc(N2CCN(S(=O)(=O)c3ccccc3)CC2)cc1NCCN1CCOCC1,-,-,-
O=C(CNC1CCCCCC1)Nc1ccccc1N1CCCCC1,-,-,-
Cc1ccc(C(=O)c2coc3ccc(O)c(Cl)c23)cc1,-,-,-
O=C1C2CSCN2C(=O)CN1CCCN1CCN(C(c2ccccc2)c2ccccc2)CC1 (stereo not given),-,-,-
CC(=O)OC[C@@H]1O[C@@H](O/N=C2/C[C@@H](O)[C@@H](O)[C@@H]3[C@@H]4C(=O)N(Cc5ccc6c(c5)OCO6)C(=O)[C@H]4CC[C@H]23)[C@H](OC(C)=O)[C@H](OC(C)=O)[C@@H]1OC(C)=O,.,-[13.5 µM],.
Oc1ccc(-c2csc(Nc3ncccn3)n2)c(O)c1,.,-,.
CC(C)c1nc2ccccc2n1CC(O)COC1CCCCC1 (stereo not given),.,28.2µM,.
O=C(C1=C[C@H](c2coc3ccccc3c2=O)C[C@H](OCCCCO)O1)N1CCN(Cc2ccc3c(c2)OCO3)CC1,.,-,.
CCCCCC(O)/C=C/C=O (stereo not given),.,-,-
Cn1cc(Cl)c(C(=O)NNC(=S)NC2CCCCC2)n1,-109.0,-,-
CSc1nnc(Cn2c(=O)sc3ccccc32)n1-c1ccccc1,-106,-,-
CC(C)OC(=O)COc1ccc(-c2ccccc2)cc1,-,-,-
CCN(CC)C[C@@H](O)CN1CCCCc2nc(C)c(C)cc21,.,-[13.5 µM],.
CCCC(=O)c1ccc(N2CCCC2)c(F)c1,-,?,22µM
COc1cc(C(=S)N2CCN(c3ccccc3Cl)CC2)cc(O)c1O,.,-,.
O=C(CCCOc1ccc(Cl)cc1)NCC1CCCO1 (stereo not given),-,?,14µM
COCCNC(=S)N(C)C1(c2ccccc2Cl)CCCCC1=O (stereo not given),.,-,.
CCC(C)c1ccc(NC(=S)NCc2cccnc2)cc1 (stereo not given),-,16µM,?
O=C(N/N=C/c1cn(-c2ccccc2)nc1-c1cc2ccccc2o1)c1ccccc1Br,-,?,?
SMILES,PNC assembly inh,ALDH1A1 inh,HPGD inh
O=S(=O)(Nc1nc2ccccc2nc1N1CCc2ccccc2C1)c1ccc(Br)cc1,-,?,-
Cc1onc(-c2ccccc2)c1CNC(=O)C1COc2ccccc2O1 (stereo not given),.,18µM,.
CCn1c2ccccc2c2nnc(SCC(=O)NCCOC)nc21,-,-,16µM
COc1ccc(-c2noc(C3CCCN(S(=O)(=O)c4ccc(C)c(Cl)c4)C3)n2)cc1OC (stereo not given),-,-,.
CC1CC1c1ccc(/C=C(\C#N)C(=O)Nc2ccc(Cl)cc2)o1 (stereo not given),-125,?,-
Fc1ccc2[nH]c3c(N4CCN(c5ccccc5)CC4)ncnc3c2c1,-126.1,-,?
CCCc1nc2sc3c(=O)n(N)cnc3c2c2c1CCCC2,-,-,-
COc1ccc(S(=O)(=O)N2CCN(c3c(C)cccc3C)CC2)cc1OC,?,-,-
O=C(COC(=O)C1CCN(S(=O)(=O)c2ccc3c(c2)OCCO3)CC1)Nc1ccc(C(F)(F)F)cc1,-,-,-
Cc1ccc(/C=N/NC(=O)CSc2nc3ccccc3n2C)s1,-,-,-
Cc1cccc2c1N(CCOc1ccccc1Cl)C(=O)C2=O,-,-,-
Cc1cc(C)c2c(c1)[C@@H]1C=CC[C@@H]1[C@H](c1ccc(S(=O)(=O)N3CCOCC3)cc1)N2,-81,25µM,25µM
CC(=O)N1C(O)CC(C)N1c1ccccc1 (stereo not given),-,-,-
O=c1[nH]c(CN2CCCCC2)nc2ccccc12,-,-,-
CC(Sc1n[nH]c(N)n1)C(=O)Nc1ccc(Cl)cn1 (stereo not given),.,-,.
c1ccc(Cn2c(NCc3ccccn3)nc3ccccc32)cc1,.,-,.
c1ccc(Sc2ncnc3c2oc2ccccc23)cc1,-,?,31.6µM
CCNC(=O)CCC(N)C(=O)O (stereo not given),.,-,-
Cc1ccc(-c2cc(-c3ccccc3C)[nH]n2)c(O)c1,-,-,10µM
O=S(=O)(O)n1ccnc1 (tested in a mixture with another compound),.,-[13.5 µM],-
O=C(O)CSc1ncnc2c1oc1ccccc12,-,-,.
CC(C)=CCN1CCN(Cc2nc(-c3ccccc3)cs2)CC1CCO (stereo not given),.,-,.
COc1ccc(S(=O)(=O)N2CCN(c3ccc(C)cc3C)CC2)cc1OC,-82.7,-,-
O=C(Nc1ccc(Br)cc1)N1CCCCCCC1,?,-,-
CCSC1=C(C#N)C(c2ccccc2Cl)C(C(=O)c2cccs2)C(O)(C(F)(F)F)N1 (stereo not given),-,11.2µM,-
CN1CCN(C(=O)c2ccc3c(c2)N(Cc2ccc(Cl)cc2)C(=O)c2ccccc2S3=O)CC1 (stereo not given),-,?,-
Cc1ccc(-c2nnc3sc(CCc4ccccc4)nn23)cc1,-,3.55µM,14.1µM
Nc1n[nH]c(CO)n1,.,-,.
COc1ccc(C(=O)CSc2nc(C(C)(C)C)nc3ccccc23)cc1,.,14.1µM,.
Cc1ccc(OCC(=O)N/N=C\c2cn(Cc3ccccc3)c3ccccc23)cc1C,-,12.6µM,?
